Laboratory results taken from PubChem BioAssay (NCATS).
Results filed as inconclusive are left out. Unmarked numbers belong to inactive results. The call rests on the fitted dose curve; in most records, active means well fitted cell-killing curve with a large enough effect; inconclusive means small, poorly fitted or top-dose-only effect, or effect the other way; inactive means flat fitted curve, though single readings scatter. Where a SMILES comes first, the peptide text is derived from it. [ ]: non-standard residue; d: D form. pGlu = O=C1CC[C@@H](C(=O)O)N1

What follows are molecules tested on OV90 (assay: Primary qHTS to identify gynecologic anti-cancer compounds using libraries of approved drugs and bioactive compounds (AID 1345084; further: nearly all actives have a fitted effect of over 55% in size)). Conditions: Gynecologic cancer cell panel viability, ATPlite luminescence, 48 h; series mostly up to 57.5 µM; activity change, negative = cytotoxicity: at the top concentration.
How it was run: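 Cytotoxicity screen measuring ATP content by luciferase luminescence. Each compound is applied at five concentrations for 48 h at 37 C with 5% CO2.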
On the % scale 0 is the no-effect control and ±100 the full control effect.

First: CC1(C)OC(=O)Nc2ccc(Br)cc21
Second: Cc1coc2ccccc2c1=O
The “activity change, negative = cytotoxicity” value of the first is lower: 0.0737% for the first, 9.99% for the second.

Going from `Cc1cccc(C)c1NC(=O)c1ccc(N)cc1` to `Cc1ccc(C(=O)C(=O)O)cc1C`, the “activity change, negative = cytotoxicity” value rises from 0.821% to 8.95%.

Going from `Cc1cccc(OCC(O)CNC(C)(C)C)c1C` (configuration not stated) to `COC(=O)c1ccc(NC(C)=O)cc1OC`, the “activity change, negative = cytotoxicity” value rises from 7.12% to 17.3%.

First: COC(=O)c1cc(Cl)c(NC(C)=O)cc1OC
Second: CCOC(=O)Oc1ccc(CCNC(=O)[C@H](CCSC)NC(C)=O)cc1OC(=O)OCC
The “activity change, negative = cytotoxicity” value of the first is higher: 18.1% for the first, -18.9% for the second.

Going from `CSCC[C@H](NC(=O)[C@H](Cc1c[nH]c2ccccc12)NC(=O)CCNC(=O)OC(C)(C)C)C(=O)N[C@@H](CC(=O)O)C(=O)N[C@@H](Cc1ccccc1)C(N)=O` to `CCNC(=O)[C@@H]1CCCN1C(=O)[C@H](CCCN=C(N)N)NC(=O)[C@H](CC(C)C)NC(=O)CNC(=O)[C@H](Cc1ccc(O)cc1)NC(=O)[C@H](CO)NC(=O)[C@H](Cc1c[nH]c2ccccc12)NC(=O)[C@H](Cc1cnc[nH]1)NC(=O)[C@@H]1CCC(=O)N1` ([pGlu]HWSYGLRP-NHEt), the “activity change, negative = cytotoxicity” value rises from 2.15% to 8.58%.

Compared with `CC(C)C(=O)OCc1cccc(OC(=O)[C@@H]2N3C(=O)[C@@H](NC(=O)Cc4ccccc4)[C@H]3SC2(C)C)c1`, `CCc1cc2cc(OC)c(OC)cc2c(Cc2ccccc2)n1` is higher in “activity change, negative = cytotoxicity” value: -21.4% for the first, -20.2% for the second.

Going from `Cc1[nH]cnc1-c1ccc(Cl)cc1` to `COc1ccc(CCC(C)=O)cc1`, the “activity change, negative = cytotoxicity” value rises from 3.07% to 28.4%.

First: Cc1sccc1Br
Second: Cc1ccc(C(C)OC(=O)C2(C)CCC(C(=O)O)C2(C)C)cc1 (configuration not stated)
The “activity change, negative = cytotoxicity” value of the first is higher: 19.7% for the first, 1.8% for the second.

For `Fc1ccc(C(c2ccc(F)cc2)N2CCNCC2)cc1`, the “activity change, negative = cytotoxicity” value was -35.1%.
